Laboratory results: PubChem BioAssay (NCI)
Compounds without any hit were thinned out: in the full panel of roughly 79,000, 15% have a hit. The source made the active and inactive calls. Rule as the data show it: active = growth inhibition above about 70%; inactive = the rest.

Key:
[1] = NCI Yeast Anticancer Drug Screen. Data for the rad50 strain (AID 155);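 also: 0% = growth of vehicle-only cultures of the same strain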; conditions: S. cerevisiae rad50 strain growth inhibition; at 50.0 µM; hits give high values
Procedure, shortened: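 Readout: growth inhibition relative to vehicle-treated cultures. Compound exposure was carried out in a genetically defined yeast strain deficient in DNA damage repair.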

[2] = NCI Yeast Anticancer Drug Screen. Data for the mec2-1 strain (AID 157); conditions: S. cerevisiae mec2-1 strain, at 50.0 µM, hits give high values
Procedure, shortened: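 Growth inhibition is read against vehicle-treated controls after compound exposure of the mec2-1 yeast strain, which is defective in DNA damage repair or cell cycle control.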

[3] = NCI Yeast Anticancer Drug Screen. Data for the sgs1 mgt1 strain (AID 161);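 also: 0% = growth of cultures given vehicle only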; conditions: S. cerevisiae sgs1 mgt1 strain, at 50.0 µM, hits give high values
Procedure, shortened: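 Compounds are added to genetically altered yeast, and growth is compared with cultures given vehicle alone to give percent inhibition.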

[4] = NCI Yeast Anticancer Drug Screen. Data for the cln2 rad14 strain (AID 165);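 also: 0% = growth equal to vehicle treated cultures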; conditions: S. cerevisiae cln2 rad14 strain, at 50.0 µM, hits give high values
Procedure, shortened: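 Growth inhibition, relative to vehicle-treated controls, is the read-out. The test organism is a yeast strain with defined genetic alterations, cln2 rad14.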

[5] = NCI Yeast Anticancer Drug Screen. Data for the bub3 strain (AID 167); conditions: S. cerevisiae bub3 mutant strain, at 50.0 µM, hits give high values
Procedure, shortened: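 Readout: yeast growth inhibition, expressed relative to vehicle-only wells. The test organism is a mutant strain from a panel with lesions in DNA repair or checkpoint genes.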

[6] = NCI Yeast Anticancer Drug Screen. Data for the mlh1 rad18 strain (AID 175); conditions: S. cerevisiae mlh1 rad18 strain growth inhibition; at 50.0 µM; hits give high values
Procedure, shortened: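 Cells of a genetically altered yeast strain, deficient in DNA damage repair, were treated with compound. Their growth was then compared with that of vehicle-treated cultures to give inhibition.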

Measured: growth inhibition

CC12C3CC4C5CC(C(C53)[C@@H]1NCc1ccccc1)C42 (some centres undefined)
inactive: [1] 44.8% | [2] 6.8% | [3] 19.2% | [4] 35.4% | [5] 32.9% | [6] 21.9%

Cc1cccc(N(CCOS(C)(=O)=O)CCOS(C)(=O)=O)c1
inactive: [1] -8.6% | [2] -2.2% | [3] 14% | [4] -47.4% | [5] -5.2% | [6] -10.9%

CCOC(=O)C1C=C1C(C)(C)O (centres undefined)
inactive: [1] -15.4% | [2] 9.3% | [3] -13.1% | [4] 1% | [5] 3.9% | [6] -32.9%

Cc1cc(C)c(N)c(C(=O)O)c1
inactive: [1] -46.5% | [2] -34.6% | [3] -39.8% | [4] -16.1% | [5] -47% | [6] -15.9%

COc1cc(NCCCN(CC(C)C)CC(C)C)c2ncccc2c1Cl
inactive: [1] 27.5% | [2] 26.1% | [3] 55% | [4] 19.8% | [5] 27.3% | [6] 38.4%

COC(=O)C1(OC(=O)Sc2ccccc2)CCN(C)CC1
inactive: [1] -19.8% | [2] -5.95% | [3] -7.15% | [4] 15.4% | [5] -7.55% | [6] -25.1%

COC(=O)CCSCCC(=O)OC
inactive: [1] 1.5% | [2] -0.15% | [3] -8.15% | [4] -8.2% | [5] 1.75% | [6] -1.95%

c1ccc([Si](c2ccccc2)(c2ccccc2)c2ccc(-c3ccc([Si](c4ccccc4)(c4ccccc4)c4ccccc4)cc3)cc2)cc1
inactive: [1] 1.1% | [2] -0.75% | [3] -8.3% | [4] -4.35% | [5] -0.05% | [6] -15.9%

CC1=N[C@](C)(C2CC3C=CC2C3=O)COC1=O (some centres undefined)
inactive: [1] -15.5% | [2] -18.5% | [3] -27% | [4] -1.9% | [5] -11.6% | [6] -5.45%

CC(=O)OC1COC(N2C(=O)C(=O)c3ccccc32)C(OC(C)=O)C1OC(C)=O (centres undefined)
inactive: [1] 13.1% | [2] 19.4% | [3] -1.5% | [4] -22.4% | [5] 9.05% | [6] 19.1%

CN1CCN(Cc2oc(CO)cc(=O)c2O)CC1
inactive: [1] -3.8% | [2] -22.9% | [3] 5.2% | [4] 12.2% | [5] 16.8% | [6] -7.65%

CC1=CCCCC1(C)/C(C)=N/Nc1ccc([N+](=O)[O-])cc1[N+](=O)[O-] (centres undefined)
inactive: [1] 2.05% | [2] 7.3% | [3] 2.8% | [4] 2.75% | [5] -1.4% | [6] -15.3%

O=C(c1ccccc1O)N1CCCCC1
inactive: [1] 32.1% | [2] 25.2% | [3] 12.5% | [4] 13.9% | [5] 16.6% | [6] 11.3%

CCC1(O)c2ccccc2CCC1C (centres undefined)
inactive: [1] 12.8% | [2] -15.8% | [3] -15.3% | [4] -29.9% | [5] -33.1% | [6] -19.9%

COc1ccc(/C=N/CCl)cc1
inactive: [1] -1.55% | [2] 2% | [3] 7.05% | [4] -49.3% | [5] -22.1% | [6] -1.2%

NC(=O)COc1ncc(Cl)cc1Cl
inactive: [1] 4.05% | [2] -6.45% | [3] 3.15% | [4] -19.4% | [5] 4.4% | [6] 3.35%

O=C1NCCN1CCCl
inactive: [1] 0.7% | [2] -1.25% | [3] -5.15% | [4] 1.5% | [5] 1.65% | [6] 6.25%

Cc1cccc(NC(=O)Oc2ccc(Cl)cc2C(=O)c2ccccc2)c1
inactive: [1] 30.4% | [2] 10.7% | [3] 35.4% | [4] 29.9% | [5] 34.4% | [6] 26.2%

O=C1C(Cc2ccccc2)CCCC1Cc1ccccc1 (centres undefined)
inactive: [1] -5.25% | [2] 17.3% | [3] -8.05% | [4] -21.5% | [5] -6.4% | [6] 3.35%

N#C/C(=C\c1ccco1)C(=O)Nc1ccc(Br)cc1
inactive: [1] 27.9% | [2] -3.75% | [3] 1.65% | [4] -35.8% | [5] 9.1% | [6] 23.8%

O=C(Nc1cccc2ccccc12)Oc1ccc(Br)cc1Br
inactive: [4] 30.2% | [5] 54.1%
active: [1] 84.1% | [2] 71.2% | [3] 93.3% | [6] 92.7%

O=C(OCC(O)C(O)C(O)C(O)COC(=O)c1ccccc1)c1ccccc1 (centres undefined) (tested in a mixture with another compound)
inactive: [1] -0.9% | [2] 3.6% | [3] -0.75% | [4] -29.6% | [5] 0.85% | [6] 12.2%

CSc1nc(-c2ccc([N+](=O)[O-])cc2)oc1/N=C/c1ccc([N+](=O)[O-])cc1
inactive: [1] -8.45% | [2] -9.65% | [3] -14.6% | [4] -29.1% | [5] 3% | [6] 4.35%

O=C1C(CCCS)C(c2ccccc2)=NN1c1ccccc1 (centres undefined)
inactive: [1] 54.9% | [2] 3.9% | [3] 18.4% | [4] -12.8% | [5] 0.45% | [6] 39%

C=C1C(c2ccccc2)C(c2ccccc2)=C(C)C(c2ccccc2)=CN1C(=O)c1ccccc1 (centres undefined)
inactive: [1] -3.05% | [2] 8.7% | [3] -9.2% | [4] 23.2% | [5] -4.7% | [6] 15.2%

O=c1[nH]c2cc(Cl)ccc2c2cc(Cl)ccc12
inactive: [1] 39.9% | [2] 7.6% | [3] 16.6% | [4] -3.3% | [5] -0.3% | [6] 52.2%

COc1ccc(-c2nnc3n(C)c4ccccc4n3c2=O)cc1
inactive: [1] 3.25% | [2] 8.55% | [3] 16.4% | [4] 26.5% | [5] 23.4% | [6] -23.2%

C/C(CC(=O)Nc1cccc([N+](=O)[O-])c1)=N\NC(=O)C[n+]1ccccc1
inactive: [1] 15.5% | [2] -16.9% | [3] -0.65% | [4] 19.1% | [5] 0.5% | [6] -3.35%

CC(=O)NC(C)Cc1ccc(C(=O)O)cc1 (centres undefined)
inactive: [1] 13.9% | [2] -6.25% | [3] -8.5% | [4] -36.4% | [5] -4.5% | [6] 12.6%

CCOC(=O)c1nc2ccccc2nc1Nc1ccc(OC)c(OC)c1
inactive: [1] -30.2% | [2] -31.5% | [3] -15.9% | [4] -15.6% | [5] -16.6% | [6] -19.3%

O=C(/C=C/c1ccccc1O)c1ccccc1
inactive: [1] -22.8% | [2] -15.7% | [3] 3.2% | [4] 1.9% | [5] -5.2% | [6] -24.6%

CCCCCCCC(=O)NN(Cn1c(=S)sc2ccccc21)Cn1c(=S)sc2ccccc21
inactive: [1] 32% | [2] 9.25% | [3] 26.7% | [4] 21.7% | [5] -2.7% | [6] 6.65%

COc1ccc(NC(=O)C(Br)C(Br)c2ccccc2)c(Cl)c1 (centres undefined)
active: [1] 96.8% | [2] 97.2% | [3] 97.2% | [4] 97.3% | [5] 97% | [6] 97.2%

Cc1ccc([Si](C)(C)c2ccccc2)cc1
inactive: [1] -2.4% | [2] 13.6% | [3] -2.65% | [4] 7.7% | [5] 9.7% | [6] 4.9%

O=[N+]([O-])c1ccc(S(=O)(=O)N/N=C/c2ccco2)cc1
inactive: [1] 14.6% | [2] 5.95% | [3] 0.9% | [4] 9.75% | [5] 13.2% | [6] 23.9%

O=[N+]([O-])c1ccc(-c2ccc([N+](=O)[O-])cc2)cc1
inactive: [1] -2.05% | [2] -0.95% | [3] 7.7% | [4] -38.5% | [5] 22.6% | [6] -13.3%

CS/C(=N\S(=O)(=O)c1cc(C)c(Cl)cc1Cl)NNc1cnc2ccccc2n1
inactive: [1] -12.1% | [2] -23.4% | [3] -7.1% | [4] 11.9% | [5] -17.2% | [6] 1.7%

C[N+]([O-])(CCO)Cc1ccccc1 (centres undefined)
inactive: [1] -1.45% | [2] -17.8% | [3] -6.1% | [4] 0.95% | [5] 4.75% | [6] -14.3%

CC(C)CC(C)N=C1CC2CCC1(C)C2(C)C (centres undefined)
inactive: [1] -32.3% | [2] -24.6% | [3] -3.35% | [4] -14.2% | [5] -7.15% | [6] -7.05%
